# The campaign covered roughly 390,000 compounds. About 610 (0.16%) were called active. Roughly 4% stayed inconclusive and do not appear here. For the sample, actives were picked, then their nearest neighbours and some compounds at random. Values without a mark were called inactive. The call rests on the fitted dose curve; in most records, active means well fitted inhibition curve with a large enough effect; inconclusive means small, poorly fitted or top-dose-only effect, or effect the other way, or another doubt; inactive means no such curve, though single readings can be large or run the other way.
# Test: Nrf2 qHTS screen for inhibitors: counterscreen for cytotoxicity
# Conditions: A549 ARE-Fluc cells, CellTiter-Fluor viability, 18-24 h; series mostly up to 46 µM; activity change, negative = cytotoxicity: at the top concentration
# Text: NIH Molecular Libraries Probe Production Network [MLPCN]
# NIH Chemical Genomics Center [NCGC]
# Assay Provider: Shyam Biswal, Johns Hopkins University
# Nrf2 is a transcription factor that maintains cellular redox homoestasis and protects cells from xenobiotics. Nrf2 binds to the antioxidant response element (ARE) to induce gene expression of a broad spectrum of genes that encode for antioxidants. […] Finding a small molecule that act as an inhibitor of Nrf2 function would represent a novel therapeutic target that could lead to improvement in survival of patients undergoing chemo- and/or radio- therapy.
# So here we implemented a counterscreen to weed out the cytotoxic compounds.
# 1. Shibata, T., et al., Genetic Alteration of Keap1 Confers Constitutive Nrf2 Activation and Resistance to Chemotherapy in Gallbladder Cancer. Gastroenterology, 2008.
# 2. Sjoblom, T., et al., The consensus coding sequences of human breast and colorectal cancers. Science, 2006. 314(5797): p. 268-74.
# NCGC Assay Protocol Summary:
# A concentration-response assay was performed with A549 ARE_Fluc cells which are suspended in 5% FBS OPTI-MEM. Five uL were dispensed into 1536-well white TC-treated plate using the Kalypsys dispenser to achieve a density of 5000 cells/well in all columns except column 1. The plate is incubated at 37deg C at 5% CO2 for 2 hours before 23 nL of compounds are added with the Kalypsys pin tool equipped with a 1,536-pin array containing 10-nL slotted pins (FP1S10, 0.457-mm diameter, 50.8 mm long; V&P Scientific). The control compounds Budesonide and Staurosporine are both added at a concentration of 2mM and Budesonide is also added as a 1:10 titration, starting at 200uM, to achieve dose-response. After an 18-24 hour incubation at 37deg C at 5% CO2, 5ul of medium is added to column 1. Afterwards 1ul of 5x of CellTiter-Fluor (Promega) is added to every well. The plate is then incubated at 37deg C at 5% CO2 for 30 minutes before they are read on the ViewLux (Perkin Elmer) for a fluorescent read Ex=405(10)/Em=525(10) for a 3 second exposure, 2x binning, and high gain. Then 3 uL of 3x BugLite is dispensed into all wells and the plate is incubated at ambient room temperature for 15 minutes. Afterwards another ViewLux read is performed using the clear filter to get a luminescent read with the settings of 40 second exposure, 2x binning, and high gain. Cytotoxicity is assessed through the first fluorescent read and then biochemical activity against Nrf2 is measured in the luminescent read.
# On the % scale 0 is the no-effect control and ±100 the full control effect; potency means the concentration at half of the fitted maximal effect.
SMILES,Potency,"activity change, negative = cytotoxicity"
O=C1CC(=O)N(Cc2ccccc2)C(=O)N1CCCCCCN1C(=O)CC(=O)N(Cc2ccccc2)C1=O,,1.06%
CCN(CC)C(=O)c1ccc(NC(=O)c2sccc2-c2ccccc2)cc1,,4.65%
COc1cccc(-c2nc3ccc(N4CCN(C)CC4)cc3[nH]2)c1,,-4.58%
CN(c1ccccc1)c1ccc([N+](=O)[O-])c2nonc12,20.6 µM (active),
Cc1ccc(Cn2nnnc2CN2CCC(n3nnc4ccccc43)CC2)cc1,,-13.9%
CC(c1ccccc1)(c1ccccc1)c1ccncc1,,8.35%
COC(=O)C1=C(c2cc3ccccc3o2)C[C@@H]2CC[C@H]1N2C(=O)NC1CCCCC1,,-2.75%
CCN(CC)c1ccc([N+](=O)[O-])c2cccnc12,,-17.6%
O=P1(Oc2ccccc2)CC(O)C(O)C(COCc2ccccc2)O1 (stereo not given),,-0.0059%
CC(C)(C)[C@]1(O)C[C@@H]2OC(=O)C[C@@]23C(=O)O[C@@H]2OC(=O)[C@H](O)[C@]213,,2.45%
Cc1ccc(-n2c(/C=C/c3cccc(C(F)(F)F)c3)nc3ccccc3c2=O)cc1,,-0.777%
CC(=O)OC1C2(CC3N4C(=O)C5(CO)SSC4(CC31O)C(=O)N5C)OC(C)C(C)(C)C2=O (stereo not given),7.31 µM (active),
CCC(C)(O)C(=O)OC1C(=O)OC2CC3C(C)=CC(=O)C(O)C3(C)C3C4(O)OCC23C1C(C)C4O (stereo not given),5.8 µM (active),
CC(Cc1ccccc1)NCCC(c1ccccc1)c1ccccc1 (stereo not given),,-4.79%
O=Cc1cn(Cc2ccc(F)cc2Cl)c2ccccc12,,0.05%
Cc1cccc(OP(=O)(Oc2cccc(C)c2)OC(c2ccccc2)C(F)(F)F)c1 (stereo not given),,13.4%
CC(C)c1ccc(-n2c(O)c(/C=N/N3CCOCC3)c(=O)[nH]c2=S)cc1,,0.295%
CCCCCCCCCCCCn1ccc(=N)cc1,,-16.4%
c1ccc(CC2CCCCN2)cc1 (stereo not given),,-2.1%
CN1CCN(c2cc(N3CCNCC3)ccc2[N+](=O)[O-])CC1,16.4 µM (active),
Cc1ccc(C(C)C)c(OCC(=O)N2CCN(CC(=O)N3CCOCC3)CC2)c1,,-1.23%
COc1cc([C@@H]2c3cc4c(cc3[C@H](OC(C)=O)[C@H]3COC(=O)[C@H]23)OCO4)cc(OC)c1OC,,-4.1%
CC1=CC(=Cc2sc3ccccc3[n+]2C)C=C(C)O1,2.59 µM (active),
CO[C@H]1[C@@H](O)[C@@H](C)O[C@H](O[C@H]2[C@H](Oc3cccc4c(O)c5c(=O)oc6ccc(C)c7c(=O)oc(c34)c5c67)O[C@H](C)[C@H](O)[C@@H]2O)[C@@H]1O,,-11.9%
Cc1ccc(NC(=O)N(Cc2ccc3c(c2)OCO3)C2CCN(Cc3ccccc3)CC2)cc1F,,-4.53%
CCN1CCN(c2ccc([N+](=O)[O-])cc2C#N)CC1,,-0.62%
O=C(O)c1cc[c]([Sb](=[O])([OH])[OH])cc1[N+](=O)[O-],,6.48%
S=P(c1ccccc1)(c1ccccc1)c1c(-c2ccccc2)[nH]c2ccccc12,,-15.8%
CC(C)(C)c1ccc(CN2C(=O)CN=C(c3ccccc3)c3ccccc32)cc1,25.9 µM (active),
CSc1nc2ccc(C)cc2c(=O)n1-c1cccnc1,,-2.75%
